Test in all cases: DAPPL (digital affinity profiling via proximity ligation, sequencing); 10 mM Tris-HCl pH 7.5, 50 mM NaCl, 1 mM DTT, 4% glycerol, room temperature, 30 min; GST-TFs on glutathione beads, 16-mer random dsDNA library, 0.1% formaldehyde crosslink after washing; high values mean tight binding
The target in assay [1] is T1, FEV (Homo sapiens, UniProt Q99581 1-238).
T1 sequence: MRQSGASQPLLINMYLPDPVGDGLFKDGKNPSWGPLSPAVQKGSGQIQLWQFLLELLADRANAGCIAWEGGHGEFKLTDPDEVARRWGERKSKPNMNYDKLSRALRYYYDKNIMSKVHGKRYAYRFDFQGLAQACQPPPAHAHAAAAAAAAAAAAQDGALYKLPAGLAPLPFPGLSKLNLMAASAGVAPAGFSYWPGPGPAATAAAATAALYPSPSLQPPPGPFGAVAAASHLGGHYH
The settings on record: protein: recombinant; tags: N-terminal GST; dsDNA, one strand shown. A digest of the protocol: (§1)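 A tag-only sample was pooled with DNA-barcoded human transcription factors that had been expressed in yeast as GST fusions and captured on glutathione beads. The pools were incubated for 30 min at room temperature with 200 nmole of a random double-stranded 16-mer DNA library in Tris/NaCl/DTT/glycerol buffer, then washed, crosslinked with 0.1% formaldehyde, proximity-ligated (BsaI/T4 ligase, 1 h, 37 °C), PCR-amplified and sequenced on an Illumina NextSeq500. Binding signal is each hexamer's read frequency for a factor divided by its frequency for the tag-only sample.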

For assay [2], the target named is ETV5 (Homo sapiens, UniProt P41161 1-510). The settings on record: protein: recombinant; tags: N-terminal GST; dsDNA, one strand shown. The essentials: as §1
The target of assay [3] is HSF1 (Homo sapiens, UniProt Q00613 1-529). The settings on record: protein: recombinant; tags: N-terminal GST; chain copies: 3; dsDNA, one strand shown. The essentials:
as §1

Assay [4] deals with T2, SPIC (Homo sapiens, UniProt Q8N5J4 1-248).
T2 sequence: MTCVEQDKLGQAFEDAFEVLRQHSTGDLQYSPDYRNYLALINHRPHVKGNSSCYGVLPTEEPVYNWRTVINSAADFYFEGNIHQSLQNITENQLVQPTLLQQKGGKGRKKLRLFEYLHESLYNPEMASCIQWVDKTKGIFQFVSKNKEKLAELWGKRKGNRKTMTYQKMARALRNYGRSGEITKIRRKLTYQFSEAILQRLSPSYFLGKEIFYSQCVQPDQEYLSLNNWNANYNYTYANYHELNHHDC
The settings on record: protein: recombinant; tags: N-terminal GST; dsDNA, one strand shown. A digest of the protocol:
as §1

Assay [5] addresses ELF4 (Homo sapiens, UniProt Q99607 1-663). To be noted: protein: recombinant; tags: N-terminal GST; dsDNA, one strand shown. A digest of the protocol: as §1
In assay [6] the target is T3, ELK4 (Homo sapiens, UniProt P28324-2 1-405).
T3 sequence: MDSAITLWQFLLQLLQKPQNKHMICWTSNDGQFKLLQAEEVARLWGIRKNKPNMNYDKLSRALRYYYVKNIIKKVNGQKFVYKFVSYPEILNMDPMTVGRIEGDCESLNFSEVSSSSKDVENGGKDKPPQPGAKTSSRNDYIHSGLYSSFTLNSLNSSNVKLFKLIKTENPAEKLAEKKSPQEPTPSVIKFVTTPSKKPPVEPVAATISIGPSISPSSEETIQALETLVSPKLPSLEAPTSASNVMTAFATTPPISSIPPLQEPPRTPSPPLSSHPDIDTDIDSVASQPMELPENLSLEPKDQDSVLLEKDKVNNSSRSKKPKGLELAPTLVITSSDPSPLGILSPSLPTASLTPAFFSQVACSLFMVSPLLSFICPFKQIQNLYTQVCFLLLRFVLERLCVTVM
To be noted: protein: recombinant; tags: N-terminal GST; dsDNA, one strand shown. The essentials: as §1

Assay [7] deals with T4, ETV2 (Homo sapiens, UniProt O00321 1-342).
T4 sequence: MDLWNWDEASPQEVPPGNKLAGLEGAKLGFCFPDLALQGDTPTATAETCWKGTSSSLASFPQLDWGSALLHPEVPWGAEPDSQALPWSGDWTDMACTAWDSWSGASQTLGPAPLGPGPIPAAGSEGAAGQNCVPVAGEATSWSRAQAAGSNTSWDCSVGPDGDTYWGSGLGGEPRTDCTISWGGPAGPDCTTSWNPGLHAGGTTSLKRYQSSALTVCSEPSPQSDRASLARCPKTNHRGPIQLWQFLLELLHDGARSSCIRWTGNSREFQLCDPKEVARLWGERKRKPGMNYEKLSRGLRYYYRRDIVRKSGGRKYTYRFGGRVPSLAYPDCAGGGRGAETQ
To be noted: protein: recombinant; tags: N-terminal GST; dsDNA, one strand shown. The essentials: as §1

In assay [8] the target is T5, ELF3 (Homo sapiens, UniProt P78545 1-371).
T5 sequence: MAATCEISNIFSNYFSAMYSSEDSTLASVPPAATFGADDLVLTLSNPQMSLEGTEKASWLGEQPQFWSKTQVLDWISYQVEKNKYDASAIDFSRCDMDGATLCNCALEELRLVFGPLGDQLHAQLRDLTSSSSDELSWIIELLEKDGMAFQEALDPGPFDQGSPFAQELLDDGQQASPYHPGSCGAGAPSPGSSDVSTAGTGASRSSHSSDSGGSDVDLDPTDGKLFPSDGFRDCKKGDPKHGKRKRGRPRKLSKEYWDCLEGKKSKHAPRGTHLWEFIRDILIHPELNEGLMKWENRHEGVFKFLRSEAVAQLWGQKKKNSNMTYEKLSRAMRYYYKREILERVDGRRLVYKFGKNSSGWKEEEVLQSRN
The settings on record: protein: recombinant; tags: N-terminal GST; dsDNA, one strand shown. A digest of the protocol: as §1

Assay [9] deals with CRX (Homo sapiens, UniProt O43186 1-299). To be noted: protein: recombinant; tags: N-terminal GST; dsDNA, one strand shown. A digest of the protocol:
as §1

Assay [10] addresses ETV1 (Homo sapiens, UniProt P50549 1-477). To be noted: protein: recombinant; tags: N-terminal GST; dsDNA, one strand shown. The essentials: as §1
Assay [11] has as its target T6, ERF (Homo sapiens, UniProt P50548 1-548).
T6 sequence: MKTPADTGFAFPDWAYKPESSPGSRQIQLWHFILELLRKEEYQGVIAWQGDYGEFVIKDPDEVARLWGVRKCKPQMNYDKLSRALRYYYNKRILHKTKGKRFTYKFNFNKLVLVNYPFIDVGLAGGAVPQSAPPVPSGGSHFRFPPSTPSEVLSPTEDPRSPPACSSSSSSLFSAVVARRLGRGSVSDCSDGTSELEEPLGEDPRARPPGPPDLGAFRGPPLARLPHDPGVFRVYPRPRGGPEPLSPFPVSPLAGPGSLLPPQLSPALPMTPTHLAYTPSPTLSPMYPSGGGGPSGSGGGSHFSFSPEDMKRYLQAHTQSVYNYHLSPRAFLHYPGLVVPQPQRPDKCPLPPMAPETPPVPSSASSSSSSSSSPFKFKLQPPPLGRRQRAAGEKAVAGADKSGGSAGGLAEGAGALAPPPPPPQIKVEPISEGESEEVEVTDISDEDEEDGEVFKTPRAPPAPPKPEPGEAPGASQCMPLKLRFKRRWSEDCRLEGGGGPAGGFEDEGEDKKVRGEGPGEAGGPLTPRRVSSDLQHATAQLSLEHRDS
The settings on record: protein: recombinant; tags: N-terminal GST; dsDNA, one strand shown. A digest of the protocol:
as §1

In assay [12] the target is T7, ETV3L (Homo sapiens, UniProt Q6ZN32 1-361).
T7 sequence: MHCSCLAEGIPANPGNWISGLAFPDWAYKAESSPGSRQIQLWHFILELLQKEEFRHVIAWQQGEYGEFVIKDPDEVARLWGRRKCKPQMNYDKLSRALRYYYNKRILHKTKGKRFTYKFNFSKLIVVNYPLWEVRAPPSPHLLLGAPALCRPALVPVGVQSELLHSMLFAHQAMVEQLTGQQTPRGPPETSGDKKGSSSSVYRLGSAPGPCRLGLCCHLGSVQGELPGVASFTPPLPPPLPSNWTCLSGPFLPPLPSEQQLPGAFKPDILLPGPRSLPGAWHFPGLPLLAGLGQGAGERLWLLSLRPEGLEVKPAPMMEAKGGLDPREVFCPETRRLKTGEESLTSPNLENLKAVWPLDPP
To be noted: protein: recombinant; tags: N-terminal GST; dsDNA, one strand shown. The essentials:
as §1

In assay [13] the target is T8, ETS2 (Homo sapiens, UniProt P15036 1-469).
T8 sequence: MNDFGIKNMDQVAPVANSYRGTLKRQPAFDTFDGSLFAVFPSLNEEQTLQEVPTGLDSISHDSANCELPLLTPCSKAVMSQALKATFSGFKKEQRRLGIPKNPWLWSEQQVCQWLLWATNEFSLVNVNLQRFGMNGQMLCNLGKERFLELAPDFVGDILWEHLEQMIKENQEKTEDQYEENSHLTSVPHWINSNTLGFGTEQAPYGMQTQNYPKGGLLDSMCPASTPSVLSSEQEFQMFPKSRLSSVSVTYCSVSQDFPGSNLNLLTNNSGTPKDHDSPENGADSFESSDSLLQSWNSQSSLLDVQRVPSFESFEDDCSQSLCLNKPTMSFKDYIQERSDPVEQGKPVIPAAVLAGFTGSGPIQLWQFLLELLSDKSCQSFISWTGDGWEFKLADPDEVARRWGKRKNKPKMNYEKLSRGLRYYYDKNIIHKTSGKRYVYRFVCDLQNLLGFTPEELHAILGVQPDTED
To be noted: protein: recombinant; tags: N-terminal GST; dsDNA, one strand shown. A digest of the protocol: as §1

Assay [14] has as its target T9, SPDEF (Homo sapiens, UniProt O95238 1-335).
T9 sequence: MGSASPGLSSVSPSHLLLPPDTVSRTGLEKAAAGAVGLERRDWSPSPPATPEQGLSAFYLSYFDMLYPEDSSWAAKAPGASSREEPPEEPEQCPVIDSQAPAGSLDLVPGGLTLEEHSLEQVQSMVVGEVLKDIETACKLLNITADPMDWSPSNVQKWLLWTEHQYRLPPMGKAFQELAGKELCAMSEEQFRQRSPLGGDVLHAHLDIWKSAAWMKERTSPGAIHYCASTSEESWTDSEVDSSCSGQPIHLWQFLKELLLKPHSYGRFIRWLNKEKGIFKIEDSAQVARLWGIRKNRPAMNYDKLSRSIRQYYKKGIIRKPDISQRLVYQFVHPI
The settings on record: protein: recombinant; tags: N-terminal GST; dsDNA, one strand shown. The essentials: as §1

Assay [15] addresses T10, ETV7 (Homo sapiens, UniProt Q9Y603 1-341).
T10 sequence: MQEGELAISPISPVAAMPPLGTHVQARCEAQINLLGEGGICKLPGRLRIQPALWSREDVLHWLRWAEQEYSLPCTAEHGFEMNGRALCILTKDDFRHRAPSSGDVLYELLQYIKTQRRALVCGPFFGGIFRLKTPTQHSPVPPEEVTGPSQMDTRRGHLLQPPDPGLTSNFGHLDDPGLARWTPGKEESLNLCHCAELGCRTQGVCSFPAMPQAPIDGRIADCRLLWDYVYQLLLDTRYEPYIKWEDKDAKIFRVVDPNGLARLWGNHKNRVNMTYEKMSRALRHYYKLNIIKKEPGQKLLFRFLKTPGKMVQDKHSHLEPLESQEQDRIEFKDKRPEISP
To be noted: protein: recombinant; tags: N-terminal GST; dsDNA, one strand shown. A digest of the protocol: as §1

Assay [16] addresses T11, ELF5 (Homo sapiens, UniProt Q9UKW6-2 1-255).
T11 sequence: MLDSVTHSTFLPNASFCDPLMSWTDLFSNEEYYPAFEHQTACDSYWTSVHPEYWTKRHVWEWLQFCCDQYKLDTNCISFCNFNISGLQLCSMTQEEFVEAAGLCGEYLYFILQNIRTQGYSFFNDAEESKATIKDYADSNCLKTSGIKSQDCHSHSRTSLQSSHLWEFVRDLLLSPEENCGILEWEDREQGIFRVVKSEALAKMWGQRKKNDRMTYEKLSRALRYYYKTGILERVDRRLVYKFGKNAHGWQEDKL
The settings on record: protein: recombinant; tags: N-terminal GST; dsDNA, one strand shown. A digest of the protocol: as §1

In assay [17] the target is T12, ETV3 (Homo sapiens, UniProt P41162-2 1-143).
T12 sequence: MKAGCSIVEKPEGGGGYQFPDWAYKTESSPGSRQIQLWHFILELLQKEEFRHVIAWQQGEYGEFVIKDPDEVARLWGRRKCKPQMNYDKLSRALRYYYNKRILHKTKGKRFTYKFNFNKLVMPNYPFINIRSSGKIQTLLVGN
To be noted: protein: recombinant; tags: N-terminal GST; dsDNA, one strand shown. The essentials:
as §1

Assay [18] addresses ETV6 (Homo sapiens, UniProt P41212 1-452). To be noted: protein: recombinant; tags: N-terminal GST; dsDNA, one strand shown. The essentials:
as §1

Sequence of ETV1 (P50549 whole entry): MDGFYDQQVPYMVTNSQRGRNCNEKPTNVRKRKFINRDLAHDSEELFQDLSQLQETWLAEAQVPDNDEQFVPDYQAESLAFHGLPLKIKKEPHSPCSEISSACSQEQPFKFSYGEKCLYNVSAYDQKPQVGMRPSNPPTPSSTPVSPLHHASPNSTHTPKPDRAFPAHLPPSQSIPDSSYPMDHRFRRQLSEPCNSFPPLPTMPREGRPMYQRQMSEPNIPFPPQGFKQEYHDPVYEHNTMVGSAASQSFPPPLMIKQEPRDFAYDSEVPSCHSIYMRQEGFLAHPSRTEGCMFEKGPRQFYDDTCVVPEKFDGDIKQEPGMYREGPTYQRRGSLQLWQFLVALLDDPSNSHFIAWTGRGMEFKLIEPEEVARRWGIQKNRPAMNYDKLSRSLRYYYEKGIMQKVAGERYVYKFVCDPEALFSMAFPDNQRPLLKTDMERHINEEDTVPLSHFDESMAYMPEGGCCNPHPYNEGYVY
Sequence of ELF4 (Q99607 whole entry): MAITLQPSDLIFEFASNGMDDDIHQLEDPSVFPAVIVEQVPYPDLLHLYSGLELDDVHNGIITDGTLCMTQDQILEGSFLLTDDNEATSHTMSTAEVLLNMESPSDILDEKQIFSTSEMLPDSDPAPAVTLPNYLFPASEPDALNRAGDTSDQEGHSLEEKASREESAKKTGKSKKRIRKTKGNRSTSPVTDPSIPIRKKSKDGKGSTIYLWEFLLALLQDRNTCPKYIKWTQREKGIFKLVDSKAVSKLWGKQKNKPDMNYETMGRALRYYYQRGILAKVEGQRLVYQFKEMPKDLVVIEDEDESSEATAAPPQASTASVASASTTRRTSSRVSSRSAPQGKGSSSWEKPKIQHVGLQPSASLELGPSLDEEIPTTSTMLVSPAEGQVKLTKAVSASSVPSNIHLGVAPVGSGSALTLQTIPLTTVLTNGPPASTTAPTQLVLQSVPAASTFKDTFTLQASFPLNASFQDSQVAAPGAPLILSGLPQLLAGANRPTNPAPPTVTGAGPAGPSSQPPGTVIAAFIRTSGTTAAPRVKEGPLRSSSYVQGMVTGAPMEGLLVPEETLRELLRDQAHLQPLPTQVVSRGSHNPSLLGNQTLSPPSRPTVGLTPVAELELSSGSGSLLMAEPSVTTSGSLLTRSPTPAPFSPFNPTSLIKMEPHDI
Sequence of ETV6 (P41212 whole entry): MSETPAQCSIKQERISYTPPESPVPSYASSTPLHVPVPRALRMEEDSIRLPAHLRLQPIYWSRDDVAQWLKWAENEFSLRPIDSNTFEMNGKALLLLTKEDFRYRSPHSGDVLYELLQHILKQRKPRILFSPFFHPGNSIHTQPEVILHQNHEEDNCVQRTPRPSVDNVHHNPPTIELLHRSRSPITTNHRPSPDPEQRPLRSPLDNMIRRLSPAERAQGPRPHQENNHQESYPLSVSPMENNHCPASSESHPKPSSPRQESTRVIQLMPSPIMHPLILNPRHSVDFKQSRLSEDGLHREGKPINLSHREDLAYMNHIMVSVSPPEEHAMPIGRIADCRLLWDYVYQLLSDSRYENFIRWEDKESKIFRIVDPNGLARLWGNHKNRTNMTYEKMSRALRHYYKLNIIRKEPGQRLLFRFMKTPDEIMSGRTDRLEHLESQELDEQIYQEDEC
Sequence of ETV5 (P41161 whole entry): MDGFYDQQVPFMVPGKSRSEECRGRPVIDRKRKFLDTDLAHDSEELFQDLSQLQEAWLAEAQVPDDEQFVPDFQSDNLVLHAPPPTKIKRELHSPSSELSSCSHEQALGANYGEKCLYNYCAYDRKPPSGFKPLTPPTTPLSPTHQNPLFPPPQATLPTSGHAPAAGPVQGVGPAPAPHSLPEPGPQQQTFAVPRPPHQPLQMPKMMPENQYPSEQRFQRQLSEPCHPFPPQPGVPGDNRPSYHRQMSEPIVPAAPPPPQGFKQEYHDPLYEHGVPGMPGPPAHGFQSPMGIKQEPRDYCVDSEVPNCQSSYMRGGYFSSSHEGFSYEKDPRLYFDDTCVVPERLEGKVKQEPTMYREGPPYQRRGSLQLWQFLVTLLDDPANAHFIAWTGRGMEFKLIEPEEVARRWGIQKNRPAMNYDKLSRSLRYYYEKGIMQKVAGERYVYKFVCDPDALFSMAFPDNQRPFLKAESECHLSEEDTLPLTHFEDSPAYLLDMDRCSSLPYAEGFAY
Sequence of CRX (O43186 whole entry): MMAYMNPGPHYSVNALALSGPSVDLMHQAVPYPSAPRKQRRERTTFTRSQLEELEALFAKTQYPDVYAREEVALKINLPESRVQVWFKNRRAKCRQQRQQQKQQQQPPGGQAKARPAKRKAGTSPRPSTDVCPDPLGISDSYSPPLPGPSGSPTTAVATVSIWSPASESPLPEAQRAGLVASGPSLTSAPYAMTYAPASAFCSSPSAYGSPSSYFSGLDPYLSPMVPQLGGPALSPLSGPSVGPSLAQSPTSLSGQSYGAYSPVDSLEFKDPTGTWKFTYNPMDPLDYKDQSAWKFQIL
Sequence of HSF1 (Q00613 whole entry): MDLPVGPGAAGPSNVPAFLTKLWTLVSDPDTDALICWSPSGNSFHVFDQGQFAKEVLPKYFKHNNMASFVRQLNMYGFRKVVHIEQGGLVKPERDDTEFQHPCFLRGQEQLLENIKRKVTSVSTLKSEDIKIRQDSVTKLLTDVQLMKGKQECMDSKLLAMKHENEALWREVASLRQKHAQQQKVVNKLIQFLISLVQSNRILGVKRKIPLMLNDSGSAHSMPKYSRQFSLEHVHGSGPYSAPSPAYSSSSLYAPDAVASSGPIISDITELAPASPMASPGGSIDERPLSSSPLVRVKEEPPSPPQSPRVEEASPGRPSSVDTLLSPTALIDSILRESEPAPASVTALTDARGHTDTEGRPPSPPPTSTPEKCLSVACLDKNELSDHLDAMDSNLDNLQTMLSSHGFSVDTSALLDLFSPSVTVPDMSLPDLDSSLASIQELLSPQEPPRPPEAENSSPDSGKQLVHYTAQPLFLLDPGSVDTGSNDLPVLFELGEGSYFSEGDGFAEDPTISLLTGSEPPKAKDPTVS

As to TTCGTC, the binding signal is 1.21 fold enrichment (6-mer frequency, TF over GST control) in [1]; 1.33 fold enrichment (6-mer frequency, TF over GST control) in [2]; 1.25 fold enrichment (6-mer frequency, TF over GST control) in assay [3]; 1.23 fold enrichment (6-mer frequency, TF over GST control) in [4]; 1.29 fold enrichment (6-mer frequency, TF over GST control) in assay [5]; 1.41 fold enrichment (6-mer frequency, TF over GST control) in assay [6]. Also, the binding signal was 1.33 fold enrichment (6-mer frequency, TF over GST control) in assay [7]; 1.39 fold enrichment (6-mer frequency, TF over GST control) in assay [8]; 1.09 fold enrichment (6-mer frequency, TF over GST control) in assay [9]; 1.26 fold enrichment (6-mer frequency, TF over GST control) in assay [10]; 1.36 fold enrichment (6-mer frequency, TF over GST control) in [11]; 1.23 fold enrichment (6-mer frequency, TF over GST control) in [12]. In addition, the binding signal in assay [13] is 1.31 fold enrichment (6-mer frequency, TF over GST control); in [14], 1.29 fold enrichment (6-mer frequency, TF over GST control); in assay [15], 1.22 fold enrichment (6-mer frequency, TF over GST control); in assay [16] it was 1.18 fold enrichment (6-mer frequency, TF over GST control); in assay [17], 1.31 fold enrichment (6-mer frequency, TF over GST control); in assay [18] it was 1.23 fold enrichment (6-mer frequency, TF over GST control).

The record behind these values is PMC7862700, “An all-to-all approach to the identification of sequence-specific readers for epigenetic DNA modifications on cytosine”.
